According to PubChem BioAssay AID743093 (The Scripps Research Institute Molecular Screening Center, 2013):
Out of some 150,000 compounds screened, about 100 (0.067%) were called active. This is one part of a sample in which actives are shown more often than they occur. Values without a mark were called inactive.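 Rule for the calls: active = inhibition above the mean plus 3 SD of compounds within the control limits, set per campaign (cut at about 38% in these data); inactive = the rest.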

Assay: reduced ATP in mature Plasmodium gametocytes – ATP luminescence, HTS, primary screen (AID 743093);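 note: 0% = DMSO wells and 100% = medium only without gametocytes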
Conditions: P. falciparum stage V gametocytes, 24 h, at 10.9 µM, active compounds read high

Row | Structure (SMILES) | inhibition
1 | N#C/C(=C\c1ccc(-c2cccc([N+](=O)[O-])c2)o1)C(=O)NCCN1CCOCC1 | -28.5%
2 | O=C(c1ccco1)N1CCN(CCOc2ccccc2)CC1 | -1.67%
3 | O=C1C(=O)N(CCCO)C(c2ccccc2)/C1=C(\O)c1ccc(Br)cc1 (stereo unspecified) | 2.05%
4 | CN(C)CCCNC(=S)N1CCC(c2nc3ccccc3[nH]2)CC1 | -17.4%
5 | CN1CCN(c2ccc(S(=O)(=O)N3CCOCC3)cc2NC(=O)CCc2ccccc2)CC1 | -2.86%
6 | O=S(=O)(c1ccc(Cl)cc1)N1CCCN(c2ccc(C(F)(F)F)cn2)CC1 | -9.4%
7 | O=C(O)CCC(=O)N(Cc1ccccc1)Cc1ccccc1 | -4.24%
8 | Cc1cc(F)ccc1N1CCC(N2CCN(C)C(CCO)C2)CC1 (stereo unspecified) | -11.3%
9 | N=c1n(CCc2ccccc2)c2ccccc2n1Cc1ccccc1F | 59.9% (active)
10 | CCc1cc(CNC(=O)CC2C(=O)NCCN2Cc2ccccc2C(F)(F)F)on1 (stereo unspecified) | -0.11%
11 | COC(=O)C1(CCSC)NC(c2ccc(OC)cc2OC)C2C(=O)N(c3cccc(C(C)=O)c3)C(=O)C21 (stereo unspecified) | 15.8%
12 | O=C(Cc1c(F)cccc1Cl)Nc1ccc(-n2cnnn2)cc1 | 4.22%
13 | CC(C)=CCN1CCN(CCCc2ccccc2)CC1CCO (stereo unspecified) | 26.8%
14 | COc1ccc(S(=O)(=O)NCCCc2ccccc2)cc1 | -6.3%
15 | Cc1cc(-c2n[nH]c(=S)n2/N=C/c2ccco2)n[nH]1 | 9.38%
16 | Cc1ccc(S(=O)(=O)N2CCN(c3ccccc3)CC2)cc1C | 0.96%
17 | O=C(O)c1ccccc1NC(=O)c1ccccc1-c1ccccc1C(=O)O | -11.4%
18 | COc1ccccc1-c1nnc(-c2ccc(F)cc2)o1 | -17.9%
19 | COc1ccccc1-n1c(SCC(=O)O)nc2sc3c(c2c1=O)CCC3 | -0.96%
20 | O=C(CCl)N(Cc1cccc([N+](=O)[O-])c1)c1cccc(Cl)c1 | -7.41%
21 | COc1cc(NC(=O)c2ccc(-c3csc(C)n3)cc2)c(OC)cc1Cl | -9.66%
22 | O=C(Cc1ccc(Br)cc1)NCCc1ccccc1 | 15.4%
23 | CC(C)CC(CCc1ccccc1)OS(N)(=O)=O (stereo unspecified) | -58.7%

Row | Structure (SMILES) | inhibition
24 | Cc1cc(F)ccc1NC(=O)C(C)n1c2ccccc2c2nc(=O)cc(C)n21 (stereo unspecified) | -11.9%
25 | Cc1cc(N/N=C\c2ccc(Br)cc2)nc(-n2nc(C)cc2C)n1 | -0.66%
26 | CCOC(=O)c1c(C)[nH]c(=S)c(C#N)c1-c1ccccc1 | -28.7%
27 | Cc1nc([N+](=O)[O-])cn1CC(=O)Nc1ccc(Cl)cc1 | 2.38%
28 | COc1ccc(CCNC(=O)C2CCCN2C(=O)Nc2ccccc2)cc1OC (stereo unspecified) | 11.4%
29 | O=C(CN1CCCCCC1)Nc1ccc(Br)cc1[N+](=O)[O-] | -7.18%
30 | Cc1ccc(S(=O)(=O)NCCCn2ccnc2)cc1C(=O)NC(C)C | 2.4%
31 | CN(Cc1ccccc1)C(=O)c1ccc(COc2ccccc2)cc1 | -8.25%
32 | CCCNC(=O)CSc1nc(Cc2ccccc2)nc2ccccc12 | -0.29%
33 | CCOC(=O)c1sc(/N=C/C2=C(O)CC(C)(C)CC2=O)c(C(=O)OCC)c1C | 22.4%
34 | Cc1ccc2c(O)c(Cc3ccccc3)c(=O)[nH]c2n1 | -11.8%
35 | Cc1ccc(S(=O)(=O)Nc2nc(C)cc(N/N=C/c3ccc(O)cc3)n2)cc1 | 42.5% (active)
36 | Cc1ccccc1Nc1c(-c2ccccc2)nc2ncccn12 | -29.5%
37 | COC(=O)[C@]1(C)N[C@H](c2ccc(-c3ccc(Cl)c(Cl)c3)cc2)[C@@H]2C(=O)N(C)C(=O)[C@@H]21 | 15.7%
38 | COc1ccc(C(=O)NC2=NCCS2)c(OC)c1 | -24.6%
39 | CC(=O)NS(=O)(=O)c1ccc(N/C(N)=N/c2nc(C)cc(C)n2)cc1 | 11.7%
40 | CCOc1ccc(-n2c(SCC(N)=O)nnc2-c2ccco2)cc1 | -6.2%
41 | CC(C)(C)OC(=O)C[C@H]1C/C=C\C[C@@H](CC(=O)N[C@H](CO)Cc2ccccc2)C(=O)NC[C@@H](c2ccccc2)OC1=O | 20.4%
42 | O=C(CC(c1ccccc1)c1cc(Cl)ccc1O)NCCN1CCOCC1 (stereo unspecified) | -8.49%
43 | CCOC(=O)[C@H]1[C@H]2COc3ccccc3[C@@H]2N2C(=O)CN(Cc3ccccc3)C(=O)[C@@]12C | -1.62%
44 | Cc1cccc(NC(=O)COC(=O)CCc2ccccc2)c1C | -7.45%
45 | COc1ccc(-c2c(C#Cc3ccccc3)c3ccccc3n2C)cc1 | -4.41%
46 | CC(=O)Cn1cnc2c(cnn2-c2ccccc2)c1=O | 2.17%

Row | Structure (SMILES) | inhibition
47 | O=C1C=C(c2cccc(Cl)c2O)C[C@@H](c2ccc(F)cc2)C1 | -16.5%
48 | COc1ccc(N(CC(=O)Nc2cccc3ccccc23)S(C)(=O)=O)c(OC)c1 | 7.84%
49 | CCCc1nc2oc3c(=O)[nH]cnc3c2c2c1COC(C)(C)C2 | 8.46%
50 | Cc1cc(C)cc(NC(=O)NC2CCN(CC(=O)Nc3cccc(Cl)c3C)CC2)c1 | -10.3%
51 | O=C(CCc1ccccc1)Nc1ncc([N+](=O)[O-])s1 | -11.7%
52 | CC(=O)c1ccc(N2Cc3ccccc3C2)cc1 | 9.41%
53 | CC(C)(C)OC(=O)Nc1ccc([C@@H](NC(=O)OC(C)(C)C)C(=O)OC(C)(C)C)cc1 | -5.54%
54 | COc1ccc(NC(=O)C2C3CCC(O3)C2C(=O)O)cc1OC (stereo unspecified) | 7.46%
55 | Cc1cccc(NC(=O)C(C)SCc2ccccc2)c1 (stereo unspecified) | -2.36%
56 | CCOc1ccc2ccccc2c1/C=N/NC(=O)c1c(C)cc(C)[nH]c1=O | 23.8%
57 | CCOC(=O)C1(CCOc2ccccc2)CCN(Cc2cc(OC)cc(OC)c2)CC1 | 9.31%
58 | CC(=O)c1ccc(NC(=O)C(C)N(C)CC(=O)Nc2ccccc2Cl)cc1 (stereo unspecified) | -5.51%
59 | C/C(=C/c1ccccc1)C(=O)N1CCN(c2ccccc2)CC1 | 5.72%
60 | COc1cc2c(cc1OC)C(C(=O)Nc1cc(C)c(OC)c(C)c1)CC(=O)N2 (stereo unspecified) | 5.54%
61 | CC(=O)Nc1ccc(NC(=O)CSc2nnnn2-c2ccccc2F)cc1 | -3.76%
62 | CCC(CO)Oc1cc(NC(=O)c2cccc(F)c2)c2ncn(C(C)C)c2c1 (stereo unspecified) | -8.65%
63 | COc1ccccc1C(=O)Nc1ccc(Nc2ccccc2)cc1 | -11.9%
64 | CCC(C(=O)NCCC(C)C)N(Cc1ccccc1Cl)C(=O)c1snc(C(N)=O)c1N (stereo unspecified) | -26.1%
65 | COC(=O)c1ccc(COc2cc([N+](=O)[O-])cc3cccnc23)cc1 | 2.3%
66 | Nc1cc(N)nc(SCc2cccc(F)c2)n1 | -27.3%
67 | O=Cc1c(NCCCN2CCCC2=O)c2ccccc2[nH]c1=O | -5.27%
68 | CN(C(=O)c1cccc(NC(=O)Cc2ccc([N+](=O)[O-])cc2)c1)C1CCC1 | -9.69%
69 | C[C@@H]1NC(=O)[C@@]2(C)[C@@H](c3ccccc3)[C@H]3COc4ccccc4[C@@H]3N2C1=O | -7.28%

Row | Structure (SMILES) | inhibition
70 | CCN1N=C(c2ccccc2)CCC1=O | -22.1%
71 | N#CCSc1nc(-c2ccccc2)nc2ccc(F)cc12 | -8.79%
72 | O=C(CN1CCN(c2ccc(F)cc2)CC1)Nc1ccccc1 | -14.6%
73 | COc1ccc(CN(Cc2ccc(OC)cc2)C(=O)c2cccs2)cc1 | 2.88%
74 | O=C(NC(=O)N1CCSCC1)c1c(Cl)cccc1Cl | -10.9%
75 | COc1ccc(C(C#N)(CC(=O)O)c2cnccn2)cc1OC (stereo unspecified) | -25%
76 | COc1ccc(C(C(=O)NC(C)(C)C)N(C(=O)Cn2nnc3ccccc32)c2ccc(C(C)=O)cc2)cc1O (stereo unspecified) | 8.85%
77 | CN(c1ccc(OCC(=O)NC2=NCCS2)cc1)S(=O)(=O)c1ccc(F)cc1 | -8.94%
78 | COc1ccccc1C(=O)Nn1cnnc1 | -1.75%
79 | CC1CCC(CN2CCN=C2N(C)C)CC1 (stereo unspecified) | -5.33%
80 | COc1cccc(CNc2ncc(-c3ccccc3)n2C)c1 | -4.96%
81 | Cc1cc(N2CCN(c3ccccc3)CC2)nc(N2CCOCC2)n1 | -32.2%
82 | COc1ccc(-c2cc3ncccc3cn2)cc1 | -25%
83 | COC(=O)C1(C)NC(c2ccc(F)cc2)C2C(=O)N(c3ccccc3)C(=O)C21 (stereo unspecified) | -19.3%
84 | CCOC(=O)CSc1nc(C)c(Oc2ccc(Cl)cc2Cl)c(=O)[nH]1 | -4.17%
85 | O=c1[nH]cnc(O)c1C(c1ccc(F)cc1)c1c(O)nc[nH]c1=O | 0.56%
86 | Cc1ccc(S(=O)(=O)Nc2nc(C)cc(-n3nc(C)cc3C)n2)cc1 | 10.5%
87 | O=C(c1ccc(F)cc1)n1cc(C(=S)N2CCOCC2)c2ccccc21 | 0.53%
88 | COc1ccc(CNC(=O)C2CCCC2)cc1 | -3.19%
89 | O=C(Nc1nnc(CCN2CCCCC2)s1)c1cccc(Cl)c1 | 7.08%
90 | COC(=O)CN1C(=O)[C@H]2[C@@H](C3CC3)N3C(=O)CN(Cc4ccc(-c5ccccc5)cc4)C(=O)[C@@]3(Cc3ccccc3)[C@H]2C1=O | -19.5%
91 | CCC(C)CCN1CCN=C1N(C)C (stereo unspecified) | 4.3%
92 | Oc1c(Br)cc(/C=N/NC(=S)NCC2CCCO2)cc1Br (stereo unspecified) | -1.52%

Row | Structure (SMILES) | inhibition
93 | Nc1nnnn1/N=C/c1cc([N+](=O)[O-])ccc1O | -1.33%
94 | COc1cc(OC)c(C(=S)N2CCCC2)cc1OC | -6.55%
95 | Cc1c(NC(=O)CSCc2ccccc2)cccc1C(=O)O | 19%
96 | CCSCc1nc(N)nc(NCCc2ccccc2)n1 | -2.31%
97 | COc1ccc(N2CCN(C(=O)c3cccs3)CC2)cc1 | -16.6%
98 | COc1cccc2oc(CCc3ccccc3)cc(=O)c12 | -20%
99 | O=C(O)c1ccccc1C(=O)Nc1nc(-c2ccccc2)cs1 | 3.62%
100 | O=C(C1CCC1)N1CCN(c2ccccc2)CC1 | 10.5%
101 | COc1cc(OC)cc(-c2sc3ccc(OC)cc3c2-c2ccc3cc[nH]c3c2)c1 | 5.06%
102 | COc1ccc2ccn(C)c2c1 | 3.29%
103 | CC1=CC(C)(C)NC(=S)N1NC(=O)c1ccccc1Cl | -21.8%
104 | CC(C)c1cc(CN2CCOCC2)cc(C(C)C)c1O | -5.85%
105 | CN(Cc1ccccc1)Cc1ccccc1F | 19.5%
106 | CC(=O)NS(=O)(=O)c1ccc2c(c1)Cc1cc(S(=O)(=O)NC(C)=O)ccc1-2 | -9.24%
107 | CC(=O)Nc1ccc(Oc2ccc3c(c2)C(=O)NC3=O)cc1 | 10.6%
108 | CCOc1cc(/C=C2\C(=N)N3N=C(C)SC3=NC2=O)ccc1OCCOc1ccccc1 | -11.6%
109 | O=C(c1ccco1)N1CCN(c2cccc(Cl)c2)CC1 | 4.74%
110 | Cc1ccc(S(=O)(=O)N2CCN(C)CC2)cc1 | -1.33%
111 | CCOc1cc(C)ccc1OCc1nnc(SCC(=O)Nc2cccc(C(=O)O)c2)n1-c1ccccc1 | 15.6%
